Reference: PubChem BioAssay AID1069 (NMMLSC, 2008)
Calls of active or inactive are those of the source.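 Rule for the calls: active = high combined rank on largest and smallest cell-count-weighted shift across three tests, rank score above 45, floors 50 and 25 (some results past the limit were not filed as active); inactive = the rest.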

Assay: activators of LNCaP cell differentiation, retest, confirmation, side scatter shift, flow cytometry (AID 1069);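 note: LNCaP human prostate cancer cells in low-serum medium with charcoal-stripped FBS; percent of cells with raised granularity gated so DMSO controls show 10%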
Conditions: 4 d, stronger effect = higher value

| SMILES | side scatter shift (at 100 µM) | side scatter shift (side scatter shift, at 10 µM) |
| --- | --- | --- |
| O=C(CN1CCC(n2nnc3cc(F)ccc32)CC1)Nc1ccc2c(c1)CCC2 | 6.2% (inactive) | 1.9% |
| COCCNC(=O)CC(NS(=O)(=O)c1ccc(NC(C)=O)cc1)C(C)C (centres undefined) | 6.3% (inactive) | 9.45% |
| CC1CCCCN1CCNC(=O)c1ccc2c(=O)n(CCc3ccccc3)c(=O)[nH]c2c1 (centres undefined) | 59.5% (active) | 18.2% |
| CCc1ccc(-c2nc(CN3CCC(C(=O)N4CCN(c5ccccn5)CC4)CC3)c(C)o2)cc1 | 30% (inactive) | 32.4% |
| CCN(CC)CCCNC(=O)c1cc(-c2cccc(Cl)c2)on1 | 4.1% (inactive) | 4.25% |
| COc1ccc2nc(NC(=O)C(NS(=O)(=O)c3cccs3)C(C)C)sc2c1 (centres undefined) | 35.8% (inactive) | 3.1% |
| COc1ccc(Cl)cc1N1CCN(CCNC(=O)Nc2ccccc2C)CC1 | 16.7% (inactive) | 3.25% |
| Cc1cc2c(=O)n(CC(=O)N3CCN(c4ccccc4)CC3)cnc2s1 | 30.4% (inactive) | 5.8% |
| O=C(NCCc1c[nH]c2ccccc12)C(F)(F)C(F)F | 9% (inactive) | 5.05% |
| CCN(CC)CCNC(=O)c1cc2c(-c3ccc(Cl)cc3)nn(C)c2s1 | 24% (inactive) | 64.8% |
| COc1cc2nc(N3CCN(C(=O)C4COc5ccccc5O4)CC3)nc(N)c2cc1OC (centres undefined) | 0% (active) | 55.2% |
| O=S1(=O)C=C(Sc2nc3ccccc3s2)c2ccccc21 | 7.7% (inactive) | 17.9% |
| CCOC(=O)N1CCC(NC(=O)c2cc3c(-c4ccccc4F)nn(C)c3s2)CC1 | 3.3% (inactive) | 3.9% |
| COc1ccc(CCNC(=O)C2CCCN(Cc3nc(-c4ccccc4C)oc3C)C2)cc1OC (centres undefined) | 25% (inactive) | 5.4% |
| CCS(=O)(=O)N1CCC(C(=O)NCCCN2CCN(c3ccccc3F)CC2)CC1 | 13.3% (inactive) | 12.6% |
| CCc1ccc(-c2nc(CN3CCC(C(=O)NCCN(CC)c4ccccc4)CC3)c(C)o2)cc1 | 50% (inactive) | 24.1% |
| CCOc1ccccc1NC(=O)c1nc[nH]c1C(=O)Nc1ccccc1OCC | 40% (inactive) | 6.05% |
| O=C(c1ccc(COCC(F)(F)F)o1)N1CCCCCC1 | 16.9% (inactive) | 4.95% |
| O=C(COc1ccc(S(=O)(=O)N2CCCC2)cc1Cl)NC1CC1 | 3.1% (inactive) | 1.25% |
| Nc1ccc(-n2ccnc2)cc1 | 37.6% (inactive) | 7.5% |
| COc1ccccc1N1CCN(Cc2cc(Br)c(O)c3ncccc23)CC1 | 35.3% (inactive) | 17.4% |

| SMILES | side scatter shift (at 100 µM) | side scatter shift (side scatter shift, at 10 µM) |
| --- | --- | --- |
| Cc1ccc(C)c(N2CCN(CCCNC(=O)Cn3cc4c(n3)CCCCC4)CC2)c1 | 0% (inactive) | 7.55% |
| CCN(CC)CCCNC(=O)c1cc2c(-c3ccc(Cl)cc3)nn(C)c2s1 | 61.5% (active) | 81.5% |
| CC1=C(n2nnc3ccccc32)C(c2ccccc2)C(C#N)=C(N)O1 (centres undefined) | 26% (inactive) | 6.4% |
| Cc1oc(-c2ccc(Cl)cc2)nc1CN1CCC(C(=O)NCc2ccco2)CC1 | 37.1% (inactive) | 9.6% |
| CN(CC(O)COc1ccc(OCC(O)CN(C)C2CCCCC2)cc1)C1CCCCC1 (centres undefined) | 49.4% (active) | 8.9% |
| N=c1n(CCN2CCCCC2)c2ccccc2n1CC(O)COc1ccccc1 (centres undefined) | 20% (active) | 50.2% |
| COCCCN(C(=O)Nc1ccccc1)C(C)c1ccncc1 (centres undefined) | 9.2% (inactive) | 2.8% |
| Cc1oc(-c2cccc(Cl)c2)nc1CN1CCCC(C(=O)NCCCN2CCOCC2)C1 (centres undefined) | 27.3% (inactive) | 23.6% |
| Cc1ccc(C2=Nc3ccccc3NC(C)(c3ccc(C)o3)C2)o1 (centres undefined) | 7.1% (inactive) | 10.1% |
| O=C(Nc1cccc(Cl)c1)N1CCN(Cc2ccccc2)CC1 | 7.1% (inactive) | 10.2% |
| COc1ccc(Cc2nc(-c3ccc(-n4cccc4)cc3)no2)cc1OC | 23.5% (inactive) | 15.8% |
| CCC(C)NC(=O)c1cn(C)c(=O)c2cc(OC)c(OC)cc12 (centres undefined) | 25.6% (inactive) | 5.2% |
| O=C(CSc1c[nH]c2ccccc12)N1CCOCC1 | 11.4% (inactive) | 4.25% |
| CCN1C(=O)OC2(CCCCC2)C1(C)O (centres undefined) | 10.4% (inactive) | 12.7% |
| Cn1c(C(=O)NCCCN2CCN(c3cccc(Cl)c3)CC2)cc2c(=O)n(C)c3ccccc3c21 | 69.6% (active) | 5.45% |
| O=C1c2ccccc2C(Nc2ccc3c(c2)OCO3)N1Cc1ccc2c(c1)OCO2 (centres undefined) | 23.6% (inactive) | 6.65% |
| Cc1ccc(NC(=O)N2CCCN(Cc3ccc(F)cc3)C2)cc1C | 15.4% (inactive) | 28.2% |
| Cn1c(=O)cc(OCC(=O)NCCCN2CCN(c3ccccc3F)CC2)c2ccccc21 | 66.5% (active) | 4.5% |
| CCN1C=C(Cc2cccs2)C2=C(C1)C(c1cccs1)C(C#N)=C(N)O2 (centres undefined) | 20% (inactive) | 5.2% |
| COc1ccc(N2CCN(CCCNC(=O)C3(S(=O)(=O)c4ccc(Cl)cc4)CC3)CC2)cc1 | 26.9% (inactive) | 2.45% |
| Cc1nc2c3cnn(-c4ccccc4)c3ncn2n1 | 5% (inactive) | 1.75% |

| SMILES | side scatter shift (at 100 µM) | side scatter shift (side scatter shift, at 10 µM) |
| --- | --- | --- |
| Cc1ccc2c(c1)NC(=O)C(CC(=O)NCCCN1CCN(c3cc(Cl)ccc3C)CC1)O2 (centres undefined) | 0% (inactive) | 7.35% |
| Cc1cc(=O)n2nc(N3CCCC(C(=O)NCc4ccco4)C3)sc2n1 (centres undefined) | 7.4% (inactive) | 4.75% |
| O=C(CCN1C(=O)COc2ccccc21)NCCCN1CCN(c2ccc(F)cc2)CC1 | 45.3% (inactive) | 7.5% |
| O=C(C1CCN(S(=O)(=O)c2cccc3nsnc23)CC1)N1CC=C(c2ccccc2)CC1 | 25.9% (inactive) | 9.3% |
| Cc1ccc(CN2CCSc3ccc(C(=O)N4CCN(c5ncccn5)CC4)cc32)cc1 | 18.6% (inactive) | 7.2% |
| CCOc1ccccc1NC(=O)CCC(=O)O | 6.7% (inactive) | 6.85% |
| CCOC(=O)c1ccc(NC(=O)Nc2ccc3c4c(cccc24)C(=O)N3CC)cc1 | 34.3% (inactive) | 8.75% |
| CCOC(=O)c1[nH]c(C)c(C(=O)NC2CCCCCC2)c1C | 4.8% (inactive) | 8.6% |
| Cc1ccccc1-c1nc(CN2CCC(C(=O)O)CC2)c(C)o1 | 3.7% (inactive) | 1.25% |
| Cc1oc(-c2ccccc2F)nc1CN1CCC(C(=O)NCc2cccs2)CC1 | 39.3% (inactive) | 6.3% |
| COc1ccc(Cc2noc(-c3ccc(C)cc3)n2)cc1 | 21.4% (inactive) | 10.1% |
| Cc1cccc(-c2nc(CN3CCCC(C(=O)NC4CCCCCC4)C3)c(C)o2)c1 (centres undefined) | 41.2% (inactive) | 10.8% |
| CCc1ccc(-c2nc(CN3CCC(C(=O)NCc4ccc(F)cc4)CC3)c(C)o2)cc1 | 0% (inactive) | 17.9% |
| CCOC(=O)c1c(C)[nH]c(C(=O)COC(=O)C2CC2C)c1C (centres undefined) | 24.3% (active) | 44.6% |
| O=c1cc(N2CCc3ccccc3C2)[nH]c(=O)n1C1CCCCC1 | 16.8% (inactive) | 5.9% |
| CCC(CC)C(=O)Nc1cccc(C(=O)NCc2ccco2)c1 | 14.1% (inactive) | 6% |
| Cc1ccc2c(c1)NC(=O)C(CC(=O)NCCCN1CCN(c3cc(C)ccc3C)CC1)O2 (centres undefined) | 30.1% (inactive) | 2.95% |
| O=C(CCNC(=O)Cn1ccc2ccccc2c1=O)NCCCN1CCN(c2ccc(F)cc2)CC1 | 21.8% (inactive) | 7.25% |
| Cc1cc(C)n2nnnc2c1C#N | 3.9% (inactive) | 6.4% |
| CC1CCCCN1CCNC(=O)c1cc2c(-c3ccccc3F)nn(C)c2s1 (centres undefined) | 42.4% (inactive) | 19.9% |
| COc1ccc(-n2c3c(cc(C(=O)N4CCC(C)CC4)c2=O)C(=O)CC(C)(C)C3)cc1 | 20% (inactive) | 1.8% |

| SMILES | side scatter shift (at 100 µM) | side scatter shift (side scatter shift, at 10 µM) |
| --- | --- | --- |
| Cc1cc(N2C(=O)C3C4C=CC(C4)C3C2=O)ccc1Br (centres undefined) | 9.6% (inactive) | 16.5% |
| COc1ccc(-c2ccc(-c3noc(-c4ccccc4)n3)c(OC)n2)cc1 | 56.7% (inactive) | 22.5% |
| c1cncc(-c2nc3ccccc3o2)c1 | 10.2% (inactive) | 2.9% |
| CCc1ccc(-c2nc(CN3CCC(C(=O)N4CCN(c5ccccc5)CC4)CC3)c(C)o2)cc1 | 44.4% (inactive) | 19.8% |
| Cc1ccc(C)c(N2CCN(C(=O)CCNC(=O)Cn3ccc4ccccc4c3=O)CC2)c1 | 25% (inactive) | 10% |
| N#CC(C(=O)c1ccco1)c1ccccn1 (centres undefined) | 2.5% (inactive) | 10.3% |
| Cn1c(C(=O)NCCCN2CCN(c3ccccc3F)CC2)cc2c(=O)[nH]c3ccccc3c21 | 33.3% (inactive) | 11.1% |
| CCOC(=O)c1c(-c2ccc(C)o2)csc1NC(=O)CN1CCN(CC)CC1 | 22.2% (inactive) | 8.3% |
| O=c1cc(N2CCN(c3ccc(F)cc3)CC2)[nH]c(=O)n1C1CCCCC1 | 16.8% (inactive) | 5.4% |
| Cc1ccccc1CS(=O)(=O)CCC(=O)NCCCN1CCN(c2ccccc2F)CC1 | 56.5% (active) | 6.05% |
| Cc1oc(-c2ccc(Cl)cc2)nc1CN1CCCC(C(=O)NCCCN2CCCC2=O)C1 (centres undefined) | 14% (inactive) | 13.6% |
| COc1ccc(-c2cc(C(=O)NCc3ccc(Cl)cc3)no2)cc1OC | 28.5% (inactive) | 7.15% |
| COc1ccc(NC(=O)NCCCN2CCN(c3cc(C)ccc3C)CC2)cc1 | 0% (inactive) | 7.1% |
| COC(=O)c1ccc2c(=O)n(Cc3ccco3)c(SCC(=O)Nc3ccc(C)c(Cl)c3)nc2c1 | 21% (inactive) | 10.6% |
| O=C(CCN1C(=O)COc2ccccc21)NCCCN1CCN(c2ccccc2F)CC1 | 21% (inactive) | 4.4% |
| CCOc1nc(-c2ccccc2O)nc2ccccc12 | 13.5% (inactive) | 8.8% |
| COc1ccc2cc3c(N)nn(C(=O)Cc4ccccc4OC)c3nc2c1 | 20% (inactive) | 8.05% |
| O=C(Cn1cnc2ccccc2c1=O)NCCC(=O)N1CCN(c2ccccc2)CC1 | 17.1% (inactive) | 4% |
| COc1cc(C2C3=C(Nc4ncnn42)c2ccccc2CC3)cc(OC)c1OC (centres undefined) | 11.2% (inactive) | 4.5% |
